About 320 (15%) of roughly 2,100 compounds were called active. About 52% were inconclusive and are not listed. Some of the results follow. Unmarked numbers belong to inactive results. The call rests on the fitted dose curve; in most records, active means well fitted cell-killing curve with a large enough effect; inconclusive means small, poorly fitted or top-dose-only effect, or effect the other way; inactive means flat fitted curve, though single readings scatter.
Assay: Viability Counterscreen for CMV-Luciferase Assay of Inhibitors of ATXN expression; further: nearly all actives have a fitted effect of over 55% in size
Conditions: HEK-293 CMV-luciferase cells viability, protease fluorescence, 24 h; activity change, negative = cytotoxicity: at the top concentration
Description: PI: Daniel Scoles Ph.D. University of Utah School of Medicine, Salt Lake City, Utah MLPCN Grant: NS073009 Spinocerebellar ataxia type 2 (SCA2) is a multisystem neurodegenerative disease caused by a dominantly acting mutation leading to expansion of a polyQ domain in the ataxin-2 protein (ATXN2). SCA2 patients develop progressive ataxia and later lose function in other neuronal systems. Prominent parkinsonian signs develop in some patients. Like many neurodegenerative disorders, no symptomatic or disease-modifying treatments are known. The primary objective of the proposed research is to identify compounds inhibiting ATXN2 expression and to test them for efficacy in SCA2 mouse models. We have developed a cell-based assay paired with an in vivo mouse model using identical luciferase expression constructs. This approach takes advantage of an ATXN2-luciferase transgene, with the luciferase gene flanked by the upstream and downstream portions of the ATXN2 gene. Here we describe a 5-7 dose quantitative high thoroughput screen (qHTS) for compounds lowering ATXN2 expression. We screened the NIH Molecular Libraries Small Molecule Repository (MLSMR) and NCGC's mechanistically annotated (MIPE) and drug repurposing (NPC) collections of compounds for lowering expression of an ATXN2-luciferase reporter in HEK-293 cells. The assay is a multiplexed cell viability assay to ensure target reduction in the absence of cytotoxicity. Secondary qHTS assays included a CMV-luciferase reporter expressed in HEK-293 cells as well as a biochemical assay using recombinant luciferase to detect inhibitors of the reporter enzyme. Compounds that inhibit ATXN2 expression but is not cytotoxic were selected for confirmatory and secondary screens.
PROTOCOL TABLE (as described by Inglese J, Shamu CE and Guy RK. 2007) SEQUENCE No. (e.g., 1, 2, 3, etc.); […] (e.g., Cells, Incubation, Reagent, etc.); VALUE; DESCRIPTION. 1; Cells; 4 uL; white, solid bottom, 1536-well Greiner assay plate. 2; Incubation; 2 hr; 37 degree C in 5% humidified CO2. 3; Compounds; 23 nL; Kalypsis pintool (Wako USA) equipped with a 1536-well pin head. 4; Incubation; 24 hr; 37 degree C in 5% humidfified CO2. 5; Reagent; 1 uL; Gly-Phe-7-Amino-4-trifluoromethylcoumarin. 6; Incubation; 30 min; 37 degree C in 5% humidfified CO2. 7; Detection; Fluorescence; Viewlux plate reader (PerkinElmer). 8; Reagent; 3 uL; SteadyGlo luciferase solution (Promega). 9; Incubation; 5 min; room temperature. 10; Detection; Luminescence; ViewLux plate reader (PerkinElmer). NOTES (numbers refer to Sequence numbers above) 1. HEK-293 cells expressing CMV-luciferase reporter (designated as SC cells) were suspended in phenol-red free DMEM and dispensed in assay plates using a Multidrop Combi dispenser (Thermo Fisher Scientific). 2. Assay plates were incubated. Evaporation was prevented by covering assay plates with metal lids containing holes to allow gas diffusion. 3. Compounds were added in a dose response manner with the final concentrations of 57, 11.4, 2.28, 0.46, 0.091, 0.018, 0.0037 uM. Vehicle-only plates, with DMSO being pin-transferred to columns 5-48, were inserted uniformly at the beginning and the end of each library to monitor and record any shifts in assay performance. 5. 125 uM Gly-Phe-7-Amino-4-trifluoromethylcoumarin (MP Biomedicals) working concentration was used at a final concentration of 25 uM. 7. To assess cell viability; the assay plates were read using the ViewLux high-throughput CCD imager (PerkinElmer), wherein single end-point fluorescence measurement was acquired (excitation 405/10; emission 540/25 nm). 8. Detection reagent SteadyGlo Luciferase (Promega) was added to the assay plate. 10. Luminescence is then measured on the ViewLux imager equipped with a clear emission filter using a 2 sec exposure. […]
On the % scale 0 is the no-effect control and ±100 the full control effect; potency means the concentration at half of the fitted maximal effect.

| SMILES | activity change, negative = cytotoxicity | Potency |
| --- | --- | --- |
| COc1ccc(-n2nc(C(=O)NCC(=O)Nc3cccc(Cl)c3)c3ccccc3c2=O)cc1OC | -8.61% [at 57.5 µM] |  |
| Cc1cc(SCC(=O)N/N=C/c2ccc(O)cc2O)c(C)cc1Br |  | 11.2 µM (active) |
| CCc1cc(-c2nnn(CCC3COCCO3)c2CC)ccc1-c1cn(CCc2c[nH]c3ccccc23)nn1 (configuration not stated) | -21% [at 57.5 µM] |  |
| COc1cc(C(=O)O/N=C(\N)Cc2ccc([N+](=O)[O-])cc2)cc(OC)c1OC |  | 3.16 µM (active) |
| COc1cc(/C=C/c2ccc3cccc(O)c3n2)cc(OC)c1OC | -28.4% [at 57.5 µM] |  |
| O=[N+]([O-])c1ccccc1S(=O)(=O)Nc1cccc2cccnc12 |  | 11.2 µM (active) |
| CC(=O)c1cc(CN2CCC(C(=O)Nc3cccc(-c4cscn4)c3)CC2)cs1 | -11.1% [at 57.5 µM] |  |
| Cc1c(C(=O)NCc2ccc(C(F)(F)F)cc2)sc(=O)n1Cc1cccc(F)c1 | 12% [at 57.5 µM] |  |
| NS(=O)(=O)c1ccc(CCNc2nn3c(-c4cccc(OC(F)(F)F)c4)cnc3s2)cc1 | -22.9% |  |
| N#Cc1c(N)n(C2OC(CO)C(O)C2O)c2ncnc(N)c12 (configuration not stated) |  | 1.41 µM (active) |
| COc1ccc2c(c1)[nH]c1c(=O)n(/N=C/C3C(C)C=C(C)CC3C)c(=O)[nH]c12 (configuration not stated) |  | 20 µM (active) |
| Cc1ccc2cc(C#N)c(N3CCN(C(=O)c4ccccc4)CC3)nc2c1 | -14.6% [at 57.5 µM] |  |
| CN(C)CCCN(C(=O)c1ccc(S(=O)(=O)N2CCCCCC2)cc1)c1nc2ccc(Br)cc2s1 | -15.8% |  |
| C[C@@H](CN1C2=NC[C@H](Cc3ccccc3)N2C[C@H]1Cc1ccc(O)cc1)NC(=O)CCC1CCCCC1 |  | 17.8 µM (active) |
| NC(=O)c1c(NC(=O)c2ccc(S(=O)(=O)N3CCOCC3)cc2)sc2c1CCCCC2 | -7.77% |  |
| CCC(C)(C)c1ccc(OCCCC[n+]2ccccc2)c(C(C)(C)CC)c1 | -7.4% |  |
| C/C(=N\NC(=O)CSCc1ccc([N+](=O)[O-])cc1)c1ccccc1O | -13.5% |  |
| CCn1c2ccccc2c2cc(/C=C(/C#N)C(N)=S)ccc21 | -29.2% |  |
| Cc1nc(Oc2ccc(S(=O)(=O)N3CCOCC3)cc2Cl)c2c3c(sc2n1)CCCC3 | -19.1% |  |
| Cc1ccc(C(=O)CN2C(=O)c3ccccc3S2(=O)=O)cc1 | 1.75% |  |
| CCOc1ccc(CCNC(=O)c2ccc(OCc3c(C)noc3C)cc2)cc1OCC | 20.1% |  |
| CN1CCC(N(C)C(=O)c2ccc(Cl)c(S(=O)(=O)N3CCc4ccccc43)c2)CC1 | -12.2% [at 57.5 µM] |  |
| O=C(/C=C/NNC(=O)c1ccccc1)c1ccc([N+](=O)[O-])cc1 |  | 12.6 µM (active) |
| CC(=O)NC(c1ccco1)c1ccc2cccnc2c1O (configuration not stated) | -22.3% |  |

| SMILES | activity change, negative = cytotoxicity | Potency |
| --- | --- | --- |
| CCOc1ccc(/C=C/[N+](=O)[O-])c2ccccc12 |  | 20 µM (active) |
| Cc1ccc2nc(-c3ccccc3)nn2c1 | 0.418% |  |
| CC(C)(C)OC(=O)CNC(=O)c1[nH]cnc1C(=O)Nc1ccc(CNC(=O)OC(C)(C)C)cc1 | -25.6% [at 57.5 µM] |  |
| Cc1ccc(Cc2cnc(NC(=O)/C(C#N)=C/c3ccc(-c4cccc([N+](=O)[O-])c4)o3)s2)cc1 |  | 20 µM (active) |
| O=C1C=CCC(/C=C/c2ccccc2)O1 (configuration not stated) |  | 31.6 µM (active) |
| CCN(CC)CCn1nc2c3c(cccc3c1=O)-c1ccccc1-2 |  | 11.2 µM (active) |
| O=c1oc2ccccc2c(O)c1Cc1cc(Cl)c2cccnc2c1O | 15.7% [at 57.5 µM] |  |
| CN(CC(=O)Nc1cccc(F)c1)CC(=O)Nc1cccc2ccccc12 | -9.2% [at 57.5 µM] |  |
| Cc1onc(-c2ccccc2)c1C(=O)Nc1ccc(S(=O)(=O)NC(C)(C)C)cc1 | 24.8% [at 57.5 µM] |  |
| O=C(CSc1n[nH]c(-c2ccccn2)n1)Nc1cccc(Cl)c1 |  | 10 µM (active) |
| Cc1ccc(F)cc1-c1cc2nc(NCCCN(C)C)n(C)c(=O)c2s1 | -13.1% [at 57.5 µM] |  |
| O=c1nc(N/N=C/c2ccccn2)cn[nH]1 |  | 7.94 µM (active) |
| Cc1ccc2nc(NC(=O)CSCC(=O)OCC(=O)c3ccc(Br)cc3)sc2c1 | 16.3% [at 57.5 µM] |  |
| COc1ccc(Cl)cc1C(=O)Nc1ccccc1N1CCN(C(=O)C(C)C)CC1 | -29.9% [at 57.5 µM] |  |
| O=C(NC(=S)NCc1nc2ccccc2[nH]1)c1ccc(F)cc1 | 1.48% |  |
| CCN(CC)C(=O)c1cccc(-c2csc(C(C)(O)c3cccc(F)c3)n2)c1 (configuration not stated) | -16% |  |
| CC(C)(C)c1ccc(Oc2ccc(N)cc2)cc1 | -10.3% [at 57.5 µM] |  |
| CCOC(=O)C(CC)(CC)C(=O)/C=C/c1ccc(OC)cc1 | 2.96% [at 57.5 µM] |  |
| Cc1ccc(NC(=O)COc2ccc(/C=C3/SC(=Nc4ccccc4)N(Cc4cccnc4)C3=O)cc2)cc1 |  | 17.8 µM (active) |
| CCOC(=O)N1CCN(S(=O)(=O)c2ccc(C(=O)NNc3nc4c(C)cc(C)cc4s3)cc2)CC1 |  | 1.58 µM (active) |
| COc1ccc([C@@]2(C(C)C)ON(c3ccccc3C(F)(F)F)C2=O)cc1 | -16.8% |  |
| O=C(N/N=C(\Cc1ncc[nH]1)c1ccccc1)c1cccnc1 | -16.1% |  |
| Cc1csc2c(N3CCN(C(=O)Nc4ccc(Cl)c(Cl)c4)CC3)ncnc12 | -11.9% |  |
